Among the data in ChEMBL document CHEMBL4513216, “Probing the Open Global Health Chemical Diversity Library for Multistage-Active Starting Points for Next-Generation Antimalarials” (ACS Infect Dis, 2020) are INHIBITION values, retold here.

Structures are written as SMILES. Screen size: about 69,000 compounds; about 8,600 (12%) showed an effect of 50% or more. This excerpt belongs to a sample that is enriched for strong results.

For this assay, the system named is Plasmodium berghei. The experiment in a line: Screen against P. berghei liver stage (PbLuc), transformed with Luciferase, at 10uM. It is filed as functional, HepG2. The settings on record: tested at 10 uM.
Take `Cc1ccc2nc(CNCCCN3CCCC3=O)cc(O)c2c1`: the INHIBITION was determined as 31.7%.
For the molecule `CNS(=O)(=O)c1ccc(CNC(=O)Nc2cn[nH]c2)cc1`, the INHIBITION was 50.3%.
As for `CCn1nnc2c1C(COC)CN(C(=O)COc1ccccc1)C2` (stereo not given), the INHIBITION worked out at -12.2%.
Then `Cc1nocc1C(=O)N1CCOC2(COCCN(C(C)C)C2)C1` (stereo not given), with 20.6%; and `COCCOCC(=O)Nc1ccc(C)cc1Br`, with -5.51%.
On to `CN(C)c1ccc(CNC(=O)NCCc2cn3ccccc3n2)cn1`, for which the INHIBITION is recorded as -10.6%.
For `Cn1cc(C2COC3(CCN(C(=O)c4cnccn4)CC3)C2)cn1` (stereo not given) the value was 39.2%; for `CCc1nnc(CN2CCC(C3CCCCCN3C(=O)C3CC3)CC2)o1` (stereo not given), 62.8%.
`COCCn1ccnc1C1CCCN(c2ncnc3c2CCC3)C1` (stereo not given): the INHIBITION is listed as 57.5%.
On to `CC(C)(CNCc1ccc(OCc2cscn2)cc1)C(N)=O`, for which the INHIBITION is recorded as -47%.
For `c1csc(CN2CCC3(COCCN(CC4CC4)C3)C2)n1` (stereo not given) the value was -23.3%; for `Cc1cc(CN2CCCC(Cn3cncn3)C2)no1` (stereo not given), 3.73%; for `CN(Cc1ccco1)Cc1cncc2c1CCN(c1ncccn1)C2`, 37%.
For `Cc1ccc(C(N)=O)c(N2Cc3cnc(C(C)(C)C)nc3C2)n1` the value was 17.1%; for `COCC(=O)N1CC[C@H]2C[C@H](c3nnc(C4CC4)o3)O[C@@H]2C1`, -6.3%.
In the case of `Cc1cc(N2CCOCC2)nc(N(C)CCO)c1C#N`, the INHIBITION is 12.3%.
Then `Cc1cc(C)n(CC2CN(c3ccc(C#N)cn3)CCO2)n1` (stereo not given), with 23.7%; and `O=C(COC1CCCC1)NC(C(=O)Nc1cc[nH]n1)c1ccccc1` (stereo not given), with 62.6%.
Then `Cc1cccc(N2CCC3(CCCN(C(=O)c4cccnc4)C3)CC2)n1`, with -1.26%.
For `CCc1nc2c(c(NC3CC3)n1)CCN(C(=O)Cc1nonc1C)CC2` the value was 19.5%.
For `COc1ccc2c(c1)OCC(Cc1cc(N3CCCC3)cnn1)C2` (stereo not given), the INHIBITION turned out to be -43.7%.
Then `Cc1cccc(CN2C[C@@H]3CN(C(=O)C4CCOC4)C[C@@H]3C2=O)c1` (stereo not given in full), with 53%; and `Cc1cc(N2CCCC2c2nnc3n2CCCCC3)nc(N)n1` (stereo not given), with 63.6%; and `COCC(=O)NC1CC2(CCN(CCO)CC2)c2ccccc21` (stereo not given), with 33.1%.
For `c1cn(CCc2c[nH]cn2)c(-c2cc(CN3CCCC3)cs2)n1` the value was 60%; for `O=c1c2c[nH]c(N3CCOCC3)nc-2cn1-c1ccc2c(c1)OCO2`, -21.5%; for `O=C(NCc1nnc2n1CCCCC2)N(Cc1ccncc1)C1CC1`, 26.5%.
For `CN(CCC(=O)N1CCc2sccc2C1)Cc1ccc2c(c1)OCCO2` the value was -7.35%.
Take `CCOC(=O)N1CCN(c2nc(NC3CC3)c3ccccc3n2)CC1`: the INHIBITION was found to be 52.3%.
Then `Cc1cccc(-n2ncc(C(=O)N3CCn4c(C)nnc4C3)c2C)c1`, with 60.6%; and `CN(Cc1cnn(C)c1)C1CCCN(Cc2noc(C3CC3)n2)C1` (stereo not given), with 14.9%; and `Cc1nc2c(c(NC(C)C)n1)CCN(C(=O)c1cc[nH]n1)CC2`, with 34.6%.
For `CNC(=O)[C@H]1C[C@H]2OCC[C@H]2N(Cc2cccc3ccccc23)C1` the value was -6.32%; for `CCOc1nnc(CN2CCN(CCOC)CC2)s1`, 53.4%.
In the case of `COCCN1CC[C@@H]2CN(Cc3nccn3C)C[C@@H]2C1`, the INHIBITION stood at 28.7%.
For `CC(=O)N1CCC(n2nccc2-c2cnc(NCCO)nc2)CC1` the value was 33.7%; for `Cc1nnc(NC(=O)c2c3c(nn2C2CCS(=O)(=O)C2)CCC3)s1` (stereo not given), -90.8%; for `Cc1nc(N)cc(C2(C)CCCNC2)n1` (stereo not given), 32.8%.
For `N#Cc1ccc(CN2CCN(Cc3ccncc3Cl)CC2=O)cc1` the value was 25.7%; for `CN(C)c1ncnc2c1CCN(C(=O)c1cccnc1)CC2`, 20.6%.
On to `NC(=O)CN1CCC(c2cc(C(F)(F)F)n3ccnc3n2)CC1`, for which the INHIBITION amounted to 30.8%.
Then `COc1ccc(CNC(=O)NC(C)(C(=O)O)c2ccco2)cc1F` (stereo not given), with 53.9%.
Consider `CCC(CO)N(Cc1cccnc1)C(=O)c1ccc(C)[nH]c1=O` (stereo not given), for which the INHIBITION is 35.1%.
Then `CCOCC(=O)N1CCC2(CC1)COC(COCc1ccccn1)C2` (stereo not given), with -13%; and `COC(=O)CN1CCSC(c2ccccc2)C1` (stereo not given), with 48.2%; and `CO[C@@H]1CCN(C(=O)c2ccsc2)[C@@H]2CN(CC3CC3)C[C@@H]21`, with -19.6%.
Then `CNC(=O)C1(C)CN(Cc2cn(C)c3ccc(F)cc23)CCO1` (stereo not given), with 3.48%; and `O=C1C(Sc2nnnn2C2CC2)CCN1c1ccccc1Cl` (stereo not given), with 11.4%.
With `CCOCC(O)CN1CCN(C(=O)C2CCCC2)CC1` (stereo not given), the INHIBITION was -19.4%.
Then `Cc1cc(C)cc(CN2C[C@H]3COC[C@H](N4CCN(C)CC4)[C@H]3C2)c1`, with 47.4%.
Take `CCc1nc(C2CCCN(C(=O)NC(C)C)C2)no1` (stereo not given): the INHIBITION came out at 13.6%.
For `O=C(N1CCC(Oc2ccncc2)C1)C1(c2ccc(F)cc2)CC1` (stereo not given) the value was 52%; for `Cc1ccc(CN2CC[C@H](c3nnc(-c4ccco4)o3)C2)cc1`, -33%; for `O=C(c1coc(COc2cccc(F)c2)n1)N1CC[C@H](O)[C@@H](O)C1`, 6.8%.
For the molecule `O=C(Cc1cccc(F)c1)N1CCc2ncnc(N3CCCC3)c2CC1`, the INHIBITION is listed as -13.9%.
